The subject of the assay is Plasmodium falciparum. The experiment in a line: GSK_TCMDC: Inhibition of Plasmodium falciparum 3D7 in whole red blood cells, using parasite LDH activity as an index of growth. Test compounds present at 2uM. The class given is functional.
The Inhibition is the share of the control response that was lost under treatment. A lower Inhibition goes with little suppression. In turn, `CCc1cn(C)c2c(N3CCCC3=O)cc(C(=O)N[C@@H](Cc3ccccc3)[C@H](O)CNC3CCCCC3)cc12` showed an Inhibition of 97%. To `Oc1ccc2ccccc2c1C=NNc1nc(=Nc2ccccc2)nc(N2CCOCC2)[nH]1` belongs 100%; to `CC1N=C(N)N=C(N)N1OCc1cccc2ccccc12` (stereo unspecified), 93%; to `CC(C)NCc1cccc(-c2ccc(-c3nc4cc(C(F)(F)F)ccc4[nH]3)cc2)c1.O=C(O)C(F)(F)F`, 99%. Turning to `COc1ccc2nc(-c3ccccc3)cc(N/N=C/c3ccc([N+](=O)[O-])o3)c2c1`, the Inhibition worked out at 100%. `CCS[C@@H]1O[C@H](COC(=O)c2ccccc2)[C@H](OC(=O)c2ccccc2)[C@H](OC(=O)c2ccccc2)[C@H]1OC(=O)c1ccccc1` had an Inhibition of 98%. Take `CS(=O)(=O)c1ccc(CNCc2cccc(-c3cccc(-c4nc5cc(C(F)(F)F)ccc5[nH]4)c3)c2)cc1.O=C(O)C(F)(F)F`: the Inhibition came to 100%.

On to `COc1cc(NCC(C)CNCc2cn(Cc3ccccc3)c3ccccc23)nc2ccccc12` (stereo unspecified), for which the Inhibition came to 90%.

Turning to `O=C(NCc1ccco1)c1ccc(CN2CCN(C(c3ccccc3)c3ccccc3)CC2)cc1`, the Inhibition is recorded as 96%. The figure for `CCCCCc1cc(OC(=O)CCCN(CC)CC)c2c(c1)OC(C)(C)C=C2C1=CCN(Cc2ccc3ccccc3c2)CC1` is 100%; for `CN1CCC(C(=O)N(Cc2ccc(-c3ccc(CNCCc4ccc(S(C)(=O)=O)cc4)cn3)cc2)C2Cc3ccccc3C2)CC1.O=C(O)C(F)(F)F` it is 98%. The compound `CCOc1ccccc1CNc1nccc(NCc2ccc(Cl)cc2Cl)n1` had an Inhibition of 83%. Take `O=C(/C=C/c1ccc(Cl)c(Cl)c1)NCCCCCN1CCC(NC(=S)Nc2ccc(Cl)c(Cl)c2)CC1`: the Inhibition came out at 99%. The compound `COc1cccc2sc(Nc3nc(-c4ccccn4)cs3)nc12` had an Inhibition of 94%. The figure for `CN(CCCc1c[nH]c2ccccc12)CCC1CCC(NC(=O)/C=C/c2ccc(Cl)c(Cl)c2)CC1` (stereo unspecified) is 99%.

Consider `CC(C)N1CCC(Oc2ccc(CN3CCN(C(c4ccccc4)c4ccc(Cl)cc4)CC3)cc2)CC1.Cl` (stereo unspecified), for which the Inhibition came to 97%. `CCCCSc1c(CNCCCCCCNCc2ccc3ccccc3c2SCCCC)ccc2ccccc12.CS(=O)(=O)O`: the Inhibition was 93%. The compound `O=C(/C=C/c1cccc(Br)c1)NCCCCCN1CCC(c2c[nH]c3ccccc23)CC1` yielded an Inhibition of 100%. As for `Nc1nonc1-c1nc2c(-c3cccc(Cl)c3)nccc2n1CCCNC(=O)Cc1ccc(Cl)cc1`, the Inhibition is reported as 94%. The compound `Cc1cc(C(=O)Nc2ccc3c(c2)CCN3C2CCN(Cc3csc4ccccc34)C2)no1` (stereo unspecified) returned an Inhibition of 96%. The figure for `COc1cccc(OC)c1C(=O)N1CCC2(CC1)C(=O)N(CC(=O)NC1CCCCC1)CN2c1ccccc1` is 92%. The figure for `COc1ccc2c(NN=Cc3ccc(F)cc3)ccnc2c1` is 100%.

In the case of `CCNc1cc(C(=O)N[C@@H](Cc2ccccc2)[C@H](O)CNC(C)(C)c2cccc(OC)c2)cc(N2CCCC2=O)c1.O=CO`, the Inhibition was 100%. In turn, `COc1ccc2nccc([C@@H](O)CN3CCC(NC(=O)C(c4cc5ccccc5o4)N4CCN(c5ccc(F)cc5)CC4)CC3)c2c1` (stereo partly specified) registered an Inhibition of 100%. With `O=C(O)c1ccc(NC(=O)C2CC(=O)N(Cc3ccc(Cl)cc3)C(=Nc3ccc(Cl)cc3)S2)cc1` (stereo unspecified), the Inhibition stood at 99%.

Compound `O=C(Nc1ccc(-c2ccccc2)cc1)Nc1cccc(Cn2cnc(N3CCCNCC3)cc2=O)c1.O=C(O)C(F)(F)F` registered an Inhibition of 88%. The figure for `COc1cccc2c(N/N=C/c3cccc([N+](=O)[O-])c3)ccnc12` is 100%. `COc1cc2ccccc2cc1CCNCCCCNCCc1cc2ccccc2cc1OC.CS(=O)(=O)O` had an Inhibition of 99%. For the compound `O=C(Nc1ccc2c(c1)CN(Cc1ccc(N3CCCC3)o1)CCC2)c1ccoc1.O=CO`, the Inhibition worked out at 89%.

`CC(=O)NCCNc1nccc(N2CCc3ncnc(Nc4ccc(OCc5cccc(F)c5)c(Cl)c4)c3C2)n1` yielded an Inhibition of 100%.

As to `COc1cc2nc(NCCc3ccccc3)nc(NCc3cnn(C)c3C)c2cc1OC`, the Inhibition stood at 99%. `CCCCOc1ccc(-c2nc3ccccc3[nH]2)cc1` gave an Inhibition of 86%.

For `Cc1cc(OCCCN2CCC(NS(=O)(=O)c3cc(Br)c(Cl)s3)CC2)c2ccccc2n1`, the Inhibition stood at 95%. Turning to `CC(C)c1ccc(NC(=O)c2cccc(CN3CCCN(CC4CCCCC4)CC3)c2)cc1.O=C(O)C(F)(F)F`, the Inhibition stood at 85%.

On to `CN1CCN(c2ccnc3ccc(NC(=O)Nc4ccc5c(c4)CCC5=O)cc23)CC1`, for which the Inhibition is given as 100%. `CC(=O)Nc1ccc2[nH]cc(C3CCN(CCC4CCN(C(=O)/C=C/c5ccc(Cl)c(Cl)c5)CC4)CC3)c2c1` yielded an Inhibition of 95%.

The values are drawn from ChEMBL document CHEMBL1157539, “Thousands of chemical starting points for antimalarial lead identification” (Nature, 2010).
